# Data taken from PubChem BioAssay (NCI).
# About 83,000 compounds went through this panel and 20% of them were active in at least one assay; those are over-represented in the sample as a whole.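 Values shown are percent growth following 48 h exposure of cells in 96-well plates to a single concentration of compound; below 10 was considered active.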 A number with no mark means an inactive call. The source made the active and inactive calls.
# Tests used:
# Test in all cases: NCI-60 one-dose screen, 48 h (100 = growth as untreated, 0 = no growth, -100 = all killed)
# Details in all cases: 10 µM unless noted
# NCI-H23 lung = tested on: NCI-H23 lung
# NCI-H226 lung = tested on: NCI-H226 lung
# NCI-H322M lung = tested on: NCI-H322M lung
# HOP-62 NSCLC = tested on: HOP-62 NSCLC
# NCI-H460 lung = tested on: NCI-H460 lung
# HOP-92 NSCLC = tested on: HOP-92 NSCLC
# NCI-H522 lung = tested on: NCI-H522 lung
# A549/ATCC NSCLC = tested on: A549/ATCC NSCLC
# COLO 205 colon = tested on: COLO 205 colon
# DU-145 prostate = tested on: DU-145 prostate
# K-562 leukemia = tested on: K-562 leukemia
# MALME-3M melanoma = tested on: MALME-3M melanoma
# MDA-MB-231 breast = tested on: MDA-MB-231 breast
# SF-268 CNS = tested on: SF-268 CNS
# SF-295 CNS = tested on: SF-295 CNS
# SF-539 CNS = tested on: SF-539 CNS
# UACC-257 melanoma = tested on: UACC-257 melanoma
# M14 melanoma = tested on: M14 melanoma
# 786-0 renal = tested on: 786-0 renal
# RXF 393 renal = tested on: RXF 393 renal
Structure (SMILES),growth (NCI-H23 lung) [%],growth (NCI-H226 lung) [%],growth (NCI-H322M lung) [%],growth (HOP-62 NSCLC) [%],growth (NCI-H460 lung),growth (HOP-92 NSCLC),growth (NCI-H522 lung) [%],growth (A549/ATCC NSCLC),growth (COLO 205 colon) [%],growth (DU-145 prostate) [%],growth (K-562 leukemia),growth (MALME-3M melanoma) [%],growth (MDA-MB-231 breast),growth (SF-268 CNS) [%],growth (SF-295 CNS),growth (SF-539 CNS),growth (UACC-257 melanoma),growth (M14 melanoma),growth (786-0 renal),growth (RXF 393 renal)
O=C1OC(c2ccc(-c3ccccc3)cc2)=C/C1=C/C=C/c1ccccc1,100,82.3,92.5,97.1,103%,68.7%,95.1,9.59% (active),120,111,96%,104,105%,90.5,65.6%,105%,-13.8% (active),112%,–,–
CCOc1ccc(NC(=O)Nc2cc(C(C)C)ccc2C)cc1,79.2,92.8,90.8,95,106%,55.1%,46.4,–,98.7,93.2,85%,105,16.7%,69.2,104%,90%,66.4%,93.4%,13%,-31.8% (active)
COc1cc(C(=O)NNC(=O)c2ccccc2C(=O)O)cc(OC)c1OC,15.9,74.6,80.7,51.6,11.9%,55.3%,32.2,–,37.5,56.8,43.1%,62,45.2%,53.8,46.8%,30.1%,69.9%,–,38.8%,-3.15% (active)
Cc1nssc1=S,91.5,99.6,85.2,107,109%,59.9%,82.6,–,91.2,113,93.8%,102,112%,106,99.7%,101%,102%,88.2%,95.3%,113%
N#CC(C#N)=C(C#N)c1c[nH]c2ccccc12,87.4,78.4,110,81.2,92.8%,41.2%,57.4,–,73.8,88,91.3%,86.1,84.8%,90.7,103%,80.4%,85.2%,79.7%,82.4%,88.2%
O=C(Nc1ccc(-n2cc(-c3ccncc3)c(-c3ccc(O)c(Cl)c3)n2)cc1)c1ccc(Cl)c(C(F)(F)F)c1,29.9,79.6,54.6,33.6,8.06% (active),-3.55% (active),24.3,–,57.8,35.3,5.88% (active),25,-29.1% (active),38,-2.61% (active),2.46% (active),60.9%,-16.2% (active),-30.9% (active),-81.6% (active)
COc1ccc(-c2cc(-c3nnc(SC/C(=N\O)c4ccccc4)n3-c3ccccc3)c3ccccc3n2)cc1,94.6,96.2,101,91.1,104%,94.8%,87.2,–,91.1,111,113%,100,103%,102,104%,102%,104%,116%,113%,117%
CSc1nc(N)nc2c1ncn2C,95.8,102,104,84.6,104%,64.5%,78,–,94.5,108,95%,104,109%,98.7,108%,98.9%,104%,102%,90%,116%
CN1CCN(Cn2nc(-c3cc(F)c(Cl)cc3Cl)n(/N=C/c3ccc(N(C)C)cc3)c2=S)CC1,98,101,83.1,56,115%,–,69,106%,103,87.3,22.4%,63.4,102%,102,48.4%,78.1%,93.8%,37.3%,93.3%,82.7%
CC(C)(c1ccc(OCC(O)CNCc2ccco2)cc1)c1ccc(OCC(O)CNCc2ccco2)cc1 (configuration not stated),93.4,94.6,99.4,82.2,98%,–,86,81.2%,85.5,92,60.8%,98,62.4%,77.7,95.2%,89.7%,92.8%,92.1%,70.8%,76.4%
CCC1S/C(=N\N=C(/C)c2cc3ccccc3o2)N(c2ccccc2)C1=O (configuration not stated),93.6,108,92.2,101,123%,47%,88.3,–,123,161,79.8%,105,85.4%,202,128%,135%,118%,101%,103%,98.7%
Fc1ccc(Nc2ncnc3ccc(-c4cn[nH]c4)cc23)cc1Cl,80.3,57.1,15.9,66.2,55.5%,54.6%,10.3,–,60.7,50.8,66.5%,54.9,63.5%,59.6,56.3%,49.7%,89.5%,58.7%,61.5%,40.3%
Cc1c(F)cccc1NC(=O)c1sc2nc3c(cc2c1N)CCCCC3,79.6,56.8,85.8,50.3,56.7%,70.5%,20,–,74.2,69.1,12.5%,55,83.6%,83.4,55.3%,66.9%,52.3%,28.2%,75.7%,69.5%
O=C(O)c1cccc(S(=O)(=O)c2ccccc2)c1,96.8,96.8,98.6,103,100%,82.8%,93.5,–,104,107,107%,87.7,123%,103,95%,98.5%,105%,95.9%,108%,101%
COc1ccc(/C=C2/C(=O)Nc3cc(Cl)c(-c4csc(N)n4)cc32)cc1,58,69.2,68.3,50.1,42.7%,43.1%,21.6,–,33.7,67.5,13.6%,75.1,27.3%,58.7,52.4%,37.8%,82.7%,29.9%,62.3%,59.7%
N#Cc1c(N)nc(Cl)c(C#N)c1C(=O)c1ccccc1,67,87.9,96.5,69.4,61.5%,–,39.1,70.9%,61.6,52.1,5.81% (active),42.3,26.3%,38.6,56.1%,15.2%,69.4%,35%,37.8%,-2.56% (active)
